Source: PubChem
GRIN3A LBD mod: NR3A (human) ligand-binding domain modulation; NR3A LBD differential scanning fluorimetry, Tm shift; 0% = protein alone, 100% = glycine-bound protein; Tm shift relative to glycine control, % at 25 µM; 340,000 compounds, 2.5% hits; AID 1259313;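 active = melting temperature shift of at least 10% of the positive control shift, at one fixed dose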
AHR act: activators of human aryl hydrocarbon receptor; AHR-responsive luciferase reporter cells, luminescence; 320,000 compounds, 2.5% hits; AID 2796; P35869; activation, % at 5 µM; in the data active = activation above about 47%
NTR1 agonist: activates human neurotensin receptor 1 | P30989 | NTR1-U2OS beta-arrestin-GFP spot imaging, agonist mode | activation, % at 20 µM | 330,000 compounds, 0.17% hits | AID 493036;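 active = activation at or above 40% of the spot to cytoplasm intensity ratio, with at least 20 cells analyzed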
Target sequence (P30989 whole entry, looked up): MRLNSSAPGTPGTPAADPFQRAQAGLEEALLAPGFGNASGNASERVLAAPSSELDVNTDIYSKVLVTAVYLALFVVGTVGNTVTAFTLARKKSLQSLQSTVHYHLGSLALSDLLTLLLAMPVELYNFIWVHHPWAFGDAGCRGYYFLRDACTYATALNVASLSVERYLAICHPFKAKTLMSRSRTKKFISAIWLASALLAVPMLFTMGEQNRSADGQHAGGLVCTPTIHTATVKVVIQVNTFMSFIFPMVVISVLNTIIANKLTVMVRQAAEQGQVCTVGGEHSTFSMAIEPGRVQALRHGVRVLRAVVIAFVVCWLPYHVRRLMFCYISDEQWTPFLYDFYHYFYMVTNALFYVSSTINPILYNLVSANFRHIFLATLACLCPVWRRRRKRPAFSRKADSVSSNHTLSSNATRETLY
AI-2 QS mod: Vibrio harveyi AI-2 quorum sensing modulation. activity change, % at 7.5 µM. Vibrio harveyi JMH597 AI-2 luminescence/OD600 ratio, 9 h; hits give low values; strain lacks LuxN and CqsS sensors; 0 = neutral-control median. 300,000 compounds, 0.4% hits. AID 2094; in the data active = activity change below about -75%, passing the limit was not always enough;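 also: luminescence divided by OD600 gain over 9 h not by final OD600 alone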
Mot1-301 SUMO: inhibitors of SUMOylation pathway: yeast Mot1-301 growth rescue; S. cerevisiae Mot1-301 growth rescue, ATP luminescence, 38.5C; percent above DMSO median, 100 means doubled; growth rescue, % at 18.8 µM; 320,000 compounds, 1% hits; AID 2716;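 active = every valid replicate shows activation above 250% relative to neutral control wells; inactive = the rest, any valid replicate at or below 250%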
H9c2 protect: modulators protecting cardiomyocytes from myocardial damage; H9c2 cardiomyocytes, H2O2 injury protection, ATPLite, 2 h; protection from H2O2 cell death, % at 20 µM; 360,000 compounds, 0.63% hits;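 active = compounds giving at least 50% protection of heart cells from peroxide-induced death in the single-dose screen, raw or plate-pattern-corrected value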
Hits are given with their value. In the library only some 6.2% were active in any assay of this set; here they are far more common.

Cc1cc(C)c2c(N)c3cccc(C)c3nc2n1 was read as GRIN3A LBD mod inactive, AHR act 69, AI-2 QS mod inactive, Mot1-301 SUMO inactive and H9c2 protect inactive.
For CCc1nc(N=Nc2c(O)[nH]c3ccccc23)c2c3c(sc2n1)CCC3 the results were GRIN3A LBD mod inactive, AHR act inactive, NTR1 agonist inactive, AI-2 QS mod inactive, Mot1-301 SUMO inactive and H9c2 protect 69.
`S=c1[nH]nc(-c2cccc(Cl)c2)n1/N=C/c1ccc(-c2ccccc2Br)o1` gave GRIN3A LBD mod inactive, AHR act inactive, NTR1 agonist inactive, AI-2 QS mod inactive, Mot1-301 SUMO inactive and H9c2 protect inactive.
O=C(OCC(=O)N1CCCc2ccccc21)c1cc(Br)ccc1O was read as GRIN3A LBD mod inactive, AHR act inactive, NTR1 agonist inactive, AI-2 QS mod inactive, Mot1-301 SUMO inactive and H9c2 protect inactive.
Screening CC1CCN(C(=O)CNC(=O)c2ccc(Br)o2)CC1 returned GRIN3A LBD mod inactive, AHR act inactive, NTR1 agonist inactive, Mot1-301 SUMO inactive and H9c2 protect inactive.
Screening COc1ccccc1NC(=O)CSc1c2c(nc3ccccc13)CCC2 returned GRIN3A LBD mod inactive, AHR act 47, NTR1 agonist inactive, AI-2 QS mod inactive, Mot1-301 SUMO inactive and H9c2 protect inactive.
`CCCCCC(=O)Nc1ccc(N2CCOCC2)c(S(=O)(=O)Nc2ccc(OC)cc2)c1` gave GRIN3A LBD mod inactive, AHR act inactive, NTR1 agonist inactive, AI-2 QS mod inactive, Mot1-301 SUMO inactive and H9c2 protect inactive.
For O=C(CSc1ccccc1)Nc1nc2ccccc2[nH]1 the results were GRIN3A LBD mod inactive, AHR act inactive, NTR1 agonist inactive, AI-2 QS mod inactive, Mot1-301 SUMO inactive and H9c2 protect inactive.
Screening CSc1ccc(C(=O)C2CCCN(C(=O)c3cc4cc(F)ccc4[nH]3)C2)cc1 (centres undefined) returned GRIN3A LBD mod inactive, AHR act inactive, NTR1 agonist inactive, AI-2 QS mod inactive, Mot1-301 SUMO 447 and H9c2 protect inactive.
CCOC(=O)/C=C/C(=O)Nc1nccs1 was read as GRIN3A LBD mod inactive, AHR act inactive, NTR1 agonist inactive, AI-2 QS mod -90.5, Mot1-301 SUMO inactive and H9c2 protect inactive.
`O=C(COn1nnc2ccc(Cl)cc21)NC1CCS(=O)(=O)C1` (centres undefined) gave GRIN3A LBD mod inactive, NTR1 agonist inactive and H9c2 protect inactive.
For CCCSc1ncc(Cl)c(C(=O)Nc2ccc(S(=O)(=O)Nc3ncccn3)cc2)n1 the results were GRIN3A LBD mod inactive, AHR act inactive, NTR1 agonist inactive, AI-2 QS mod inactive, Mot1-301 SUMO inactive and H9c2 protect inactive.
Screening O=C(NCCc1nnc2ccc(NCCCN3CCOCC3)nn12)c1ccccc1 returned GRIN3A LBD mod inactive, AHR act inactive, NTR1 agonist inactive, AI-2 QS mod inactive, Mot1-301 SUMO inactive and H9c2 protect inactive.
For c1ccc(-c2nc3ccccc3c3nc4ccccc4n23)cc1 the results were GRIN3A LBD mod inactive, AHR act 52, NTR1 agonist inactive, AI-2 QS mod inactive, Mot1-301 SUMO inactive and H9c2 protect inactive.
For O=C(O)c1ccc(/C=N/Nc2nnnn2-c2ccccc2)cc1 the results were GRIN3A LBD mod 10, AHR act inactive, NTR1 agonist inactive, AI-2 QS mod inactive, Mot1-301 SUMO inactive and H9c2 protect inactive.
COc1ccccc1OCCn1cc(C=O)c2ccccc21 was read as GRIN3A LBD mod inactive, NTR1 agonist inactive, AI-2 QS mod inactive, Mot1-301 SUMO inactive and H9c2 protect inactive.
Screening C/C(=N\Nc1ccccn1)c1ccc(C(C)C)cc1 returned GRIN3A LBD mod inactive, AHR act inactive, NTR1 agonist inactive, AI-2 QS mod inactive, Mot1-301 SUMO inactive and H9c2 protect inactive.
Screening N#CC1(NC(=O)COC(=O)c2ccccc2SCC(=O)N2CCCC2)CCCCC1 returned GRIN3A LBD mod 13, AHR act inactive, NTR1 agonist inactive, AI-2 QS mod inactive, Mot1-301 SUMO inactive and H9c2 protect inactive.
Screening Clc1ccc(Nc2ccc(NCc3ccccc3)nn2)cc1 returned GRIN3A LBD mod 23.8, AHR act inactive, NTR1 agonist inactive, AI-2 QS mod inactive, Mot1-301 SUMO inactive and H9c2 protect inactive.
`Cc1ccc(-c2cc(C(=O)N/N=C/c3c(C)nn(-c4ccccc4)c3C)n[nH]2)s1` gave GRIN3A LBD mod 14.8, AI-2 QS mod inactive and H9c2 protect 72.5.
`NC(=S)c1cc2ccc(O)cc2oc1=O` gave GRIN3A LBD mod inactive, AI-2 QS mod inactive and H9c2 protect inactive.
`CCOC(=O)[C@H]1[C@H]2COc3ccc(C)cc3[C@@H]2N2C(=O)CN(C)C(=O)[C@@]12C` gave GRIN3A LBD mod inactive and H9c2 protect inactive.
For O=C(O)C1C2CCC1C(O)C2 (centres undefined) the results were H9c2 protect inactive.
`COc1cc(C2N=C(c3ccccc3)NO2)cc(Br)c1O` (centres undefined) gave GRIN3A LBD mod inactive, AHR act 65, NTR1 agonist inactive, AI-2 QS mod inactive, Mot1-301 SUMO inactive and H9c2 protect inactive.
Screening CC(C)(C)c1cc(C(=O)Nc2cccc3ccccc23)ccn1 returned GRIN3A LBD mod 683, AHR act inactive, NTR1 agonist inactive, AI-2 QS mod inactive, Mot1-301 SUMO inactive and H9c2 protect inactive.
`CN1CCN(CCCNC(=O)Cn2nc(-c3ccccc3)ccc2=O)CC1` gave GRIN3A LBD mod inactive, AHR act inactive, NTR1 agonist inactive, AI-2 QS mod inactive, Mot1-301 SUMO inactive and H9c2 protect inactive.
Screening Cc1ccc(S(=O)(=O)N2CCCC(C(=O)NCC3CCCO3)C2)cc1 (centres undefined) returned GRIN3A LBD mod inactive, AHR act inactive, NTR1 agonist inactive, AI-2 QS mod inactive, Mot1-301 SUMO inactive and H9c2 protect inactive.
`O=C(Nc1ccc(Cl)c(Cl)c1)Nc1nccs1` gave GRIN3A LBD mod 37, AHR act 59, NTR1 agonist inactive, AI-2 QS mod inactive, Mot1-301 SUMO inactive and H9c2 protect inactive.
COc1ccc(NC(=O)CSc2c3c(nc4cc(Cl)ccc24)CCCC3)cc1OC was read as GRIN3A LBD mod 14, AHR act inactive, NTR1 agonist inactive, AI-2 QS mod inactive, Mot1-301 SUMO inactive and H9c2 protect inactive.
`COCCn1c(SCC(=O)NC2CCCCC2)nnc1-c1ccncc1` gave GRIN3A LBD mod inactive, AHR act inactive, NTR1 agonist inactive, AI-2 QS mod inactive, Mot1-301 SUMO inactive and H9c2 protect inactive.
Screening CN(N=Nc1nc[nH]c1C(=O)NN)C1CCCCC1 returned GRIN3A LBD mod inactive and H9c2 protect inactive.
